Assay outcomes from PubChem.
Shiga inhibitor: blocks Shiga toxin action in Vero cells; actives 9.2% (n = 290,000); Vero cells, Shiga toxin protein synthesis inhibition reporter; inhibition, % at 38.7 µM; AID 2315; in the data active = inhibition mostly above about 28%, no sharp cut-off; inactive = mostly below about 43%; note: 0% is about no effect
Tb PYK inh: inhibitors of Trypanosoma brucei pyruvate kinase | actives 0.12% (n = 410,000) | AID 624173 | Q57TT1 | Potency, µM (titrated, usually from 76.8 µM), for inactives: top-dose activity, negative = inhibition, hits mostly inhibitors | TbPYK enzyme, Kinase-Glo Plus ATP luminescence, 45 min; note: potency is the fitted concentration of half-maximal effect; % is set by controls: 0 for no effect and ±100 for the full control effect; nearly all actives have a fitted effect of over 50% in size
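Quantitative HTS: titrated library compounds versus trypanosomal pyruvate kinase in TEA buffer (pH 7.2) containing KCl, MgCl2, BSA and Tween-20. Reactions were initiated with ADP, 130 uM final. Kinase-Glo Plus luminescence was read after 45 min at RT.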
CHX counter: counter-screen for Shiga toxin inhibitors: cycloheximide protein synthesis inhibition; cell reporter, cycloheximide protein synthesis inhibition counterscreen; max response, %; actives 12% (n = 300,000); AID 2314; in the data active = max response mostly above about 13%, no sharp cut-off; inactive = mostly below about 14%; note: read at 38.3 µM for the half of the compounds with a filed dose; 0% is about no effect
LmPK inhibitor: inhibitors of Leishmania mexicana pyruvate kinase | Potency, µM (doses to about 57.5 µM), for the others: at the top dose activity change, negative = inhibition, usual class: inhibitors | purified LmPK, Kinase-Glo ATP luminescence, 1 h | actives 0.37% (n = 290,000); note: potency is the fitted concentration of half-maximal effect; % is set by controls: 0 for no effect and ±100 for the full control effect
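Purified LmPK (0.1 nM) with 0.5 mM PEP and 0.1 mM ADP in imidazole buffer pH 7.2 with MgCl2/KCl, 1 h at room temperature. ATP formed was read by luciferase luminescence and normalized to no-enzyme and uninhibited controls.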
Giardia FBPA inh: Giardia lamblia aldolase inhibition. purified Giardia FBPA. Potency, µM (series often up to 59.6 µM), without a hit: at the highest dose activity, negative = inhibition, hits mostly inhibitors. actives 0.71% (n = 290,000); note: potency is the fitted concentration of half-maximal effect; % is set by controls: 0 for no effect and ±100 for the full control effect; nearly all actives have a fitted effect of over 55% in size
Target sequence (A8B2U2 whole entry, looked up): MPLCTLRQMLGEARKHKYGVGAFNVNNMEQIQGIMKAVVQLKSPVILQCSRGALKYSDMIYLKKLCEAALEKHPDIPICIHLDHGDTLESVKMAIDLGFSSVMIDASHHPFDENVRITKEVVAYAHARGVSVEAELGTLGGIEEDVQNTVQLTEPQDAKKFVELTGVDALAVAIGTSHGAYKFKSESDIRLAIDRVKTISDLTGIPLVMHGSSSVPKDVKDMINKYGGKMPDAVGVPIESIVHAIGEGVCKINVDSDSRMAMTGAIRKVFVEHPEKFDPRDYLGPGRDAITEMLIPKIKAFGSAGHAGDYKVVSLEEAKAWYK
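Giardia FBPA (40 nM reagent) was preincubated 10 min at RT with compound (up to 57.5 uM final), then substrate plus GAPDH/TPI/NAD/arsenate coupling system with diaphorase/resazurin was added; resorufin fluorescence (525/598 nm) was read after 20 min.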
RE007 growth inh: less growth of the S. pombe RE007 Vpr strain; S. pombe RE007 Vpr strain, BacTiter-Glo ATP luminescence, 24 h; Potency, µM (titrated, usually from 92.2 µM), for the others: top-dose activity change, negative = less growth, usual class: inhibitors; actives 0.21% (n = 360,000); active = well fitted falling curve with a large enough effect; note: potency is the fitted concentration of half-maximal effect; % is set by controls: 0 for no effect and ±100 for the full control effect; nearly all actives have a fitted effect of over 50% in size
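Fission yeast RE007 carrying one integrated HIV-1 vpr copy, seeded at OD 0.01 in PMG+AL medium with 23 nL pinned compound. Grown 24 h at 30 degrees; viability read by BacTiter-Glo luminescence after 5 min.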
* = called active by the depositor; ? = inconclusive; . = no result shown; + = active, no number; [ ] = dose if it differs, or a comment. The sample as a whole holds a higher share of hits than the screen did. Unless noted, calls come from the whole dose curve; as a rule, active = well fitted curve in the direction sought with a large enough effect; inconclusive = small, poorly fitted or top-dose-only effect, or another doubt; inactive = no such curve, though single readings can be large; an effect the other way counts as inactive or inconclusive.

SMILES	Shiga inhibitor	Tb PYK inh	CHX counter	LmPK inhibitor	Giardia FBPA inh	RE007 growth inh
COc1ccc(C2CC(c3cccs3)n3nc(N)nc3N2)cc1 (configuration not stated)	23*	-12%	7.4*	3%	2%	3%
COc1ccc(-c2cn3nc(N4CCC(C(=O)Nc5cccc(OC)c5)CC4)sc3n2)cc1	.	-8%[15.4 µM]	.	.	.	.
O=C(O)Cn1c(=O)c(-c2ccccc2)nc2ccccc21	-4	-1%	4	-6%	8%	14%
O=C(Nc1ccccc1Br)c1ccc2nccnc2c1	46*	-4%	35	-20%	5%	-18%
CC1=NN(c2ccccc2)C(c2ccco2)C1 (configuration not stated)	.	5%	.	.	.	13%
O=C(CSc1nc2ccccc2o1)NCc1ccc2c(c1)OCO2	27*	-12%	15*	1%	-9%	-6%
COc1ccccc1-n1cnnc1SCC(=O)c1cc(C)n(Cc2cccs2)c1C	38*	-8%	39*	0%	5%	-3%
COC(=O)c1cc(N=Nc2c(C)[nH]c3ccccc23)cc(C(=O)OC)c1	-1	-1%	-2	0%	2%	-9%
Cc1occc1C(=O)NCCCc1ccccc1	117	-12%	25*	-1%	3%	28%
O=C(NNC(=S)NC1CCCCC1)c1ccc(Cl)s1	39	-11%	21*	5%	2%	5%
c1ccc(NC2=Nc3ccccc3CS2)cc1	99*	-7%	31*	-13%	16%	-23%
CCCCOC(=O)Nc1ccc(C(C)C)cc1	86*	-5%	40*	1%	-12%	-23%
COc1ccc(C2CCc3cc4c(cc3C2=NOC(C)=O)OCO4)cc1OC (configuration not stated)	.	-6%	.	.	.	9%
CCOC(=O)c1[nH]c(C)c(CCC(=O)N2CCN(c3cccc(C)c3C)CC2)c1C	.	3%	.	.	.	.
Cc1cc(C)cc(N2C(=O)CSC23C(=O)N(CC(=O)NC2CCCCC2)c2ccccc23)c1 (configuration not stated)	.	2%	.	.	.	.
O=C(CN1CCN(c2ccccc2O)CC1)Nc1cccnc1Cl	-7	-14%	0	5%	-3%	41%
O=C(Nc1ccccc1)Nc1cnccn1	24*	6%	15	-9%	5%	-11%
COc1cccc(CNc2ccc(Br)cn2)c1O	72*	-27%	43*	0%	-6%	15%
O=C(Nc1sc2c(c1C(=O)O)CCCCC2)c1ccccc1F	109*	8%	41*	-10%	?	?
Cc1nn(CC(=O)OCC(=O)Nc2ccccc2[N+](=O)[O-])c(C)c1[N+](=O)[O-]	-9	6%	-4	-2%	-3%	2%
CC(CC(=O)N1CCc2ccccc21)n1cccn1 (configuration not stated)	25	1%	27*	0%	3%	14%
CC(C)OC(=O)N(C)C[C@@H]1OCc2ccccc2-c2c(n(C)c3ccccc23)C(=O)N([C@@H](C)CO)C[C@H]1C	.	-6%	.	.	.	-4%
Cc1c(N=Cc2c(O)n(C)c(=O)[nH]c2=O)c(=O)n(-c2ccccc2)n1C	-6	0%	1	5%	3%	-2%
O=C(Nc1ccccc1)C1=C[C@H](C2CCCCC2)C[C@H](OCCCCO)O1	.	0%	.	.	.	1%
COc1ccc(CCN2CN(S(=O)(=O)c3ccc(OC)cc3)c3nc4ccccc4nc32)cc1	39*	8%	27*	7%	-6%	3%
COc1ccc(N=C2NC(=O)S/C2=C\c2ccc(N(C)C)cc2)cc1	60*	-4%	34*	-8%	3%	-16%
CC(=O)n1nc(-c2ccccc2)nc1NCc1cccs1	30	-4%	25*	1%	5%	-16%
COc1ccccc1CNc1ncnc2c1c(-c1ccccc1)cn2-c1ccc(Br)cc1	.	1%	.	.	.	.
Cn1cccc1/C=N/NC(=O)Cc1cccs1	49*	2%	11	-3%	2%	-9%
